Assay results reported in PubChem BioAssay AID1159580 (chemical genetic matrix, 2015).
Among all 5,500 compounds or so, about 2,000 (36%) were called active. Another 18% or so got no clear call; they are omitted. No stated cut-off is given here; in the data, active means normalized growth mostly below about 0.91 (no sharp cut-off); inconclusive means no clear call, values can overlap the other calls; inactive means mostly above about 0.92. The list shows a part of the results.

Assay: chemical genetic growth profiling, strain panel (AID 1159580);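 further: tested at 20 µM; growth read once vehicle control cultures reached saturation at 30 °C; 1 = growth at the plate median or of vehicle wells; lower values mean less growth of the strain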
Conditions: growth OD

Measured: normalized growth

O=C(Cc1cccs1)NC1C(=O)N2C(C(=O)[O-])=C(C[n+]3ccccc3)CSC12 (stereo unspecified)
inactive: S. cerevisiae deletion strains, locus YJR075W, strain HOC1, hits give low values 1.01 | S. cerevisiae deletion strains, locus YKL009W, strain mrt4, hits give low values 0.989 | S. cerevisiae deletion strains, locus YKL068W, hits give low values 1.01 | S. cerevisiae deletion strains, locus YKL085W, strain MDH1 (second series), hits give low values 1 | S. cerevisiae deletion strains, locus YKL085W, strain MDH1, hits give low values 1 | S. cerevisiae deletion strains, locus YKL160W, strain elf1, hits give low values 1 | S. cerevisiae deletion strains, locus YKL190W, strain CNB1, hits give low values 1.01 | S. cerevisiae deletion strains, locus YKR001C, strain vps1, hits give low values 0.992 | S. cerevisiae deletion strains, locus YKR026C, strain gcn3, hits give low values 0.988 | S. cerevisiae deletion strains, locus YKR091W, strain srl3, hits give low values 0.985 | S. cerevisiae deletion strains, locus YLL001W, strain dnm1, hits give low values 0.979 | S. cerevisiae deletion strains, locus YLL026W, hits give low values 0.997 | S. cerevisiae deletion strains, locus YLL041C, strain sdh2, hits give low values 0.994 | S. cerevisiae deletion strains, locus YLR027C, strain aat2, hits give low values 0.989 | S. cerevisiae deletion strains, locus YLR039C, strain RIC1, hits give low values 1.01 | S. cerevisiae deletion strains, locus YLR058C, strain SHM2, hits give low values 0.99 | S. cerevisiae deletion strains, locus YLR102C, strain apc9, hits give low values 0.997 | S. cerevisiae deletion strains, locus YLR221C, strain rsa3, hits give low values 0.99 | S. cerevisiae deletion strains, locus YLR258W, strain gsy2, hits give low values 0.986 | S. cerevisiae deletion strains, locus YLR262C, strain YPT6 (second series), hits give low values 0.973 | S. cerevisiae deletion strains, locus YLR262C, strain YPT6, hits give low values 1.03 | S. cerevisiae deletion strains, locus YLR268W, strain sec22, hits give low values 0.979 | S. cerevisiae deletion strains, locus YLR320W, strain mms22, hits give low values 0.979 | S. cerevisiae deletion strains, locus YLR330W, strain CHS5, hits give low values 1.01 | S. cerevisiae deletion strains, locus YLR342W, strain FKS1 (second series), hits give low values 0.956 | S. cerevisiae deletion strains, locus YLR342W, strain FKS1, hits give low values 0.986 | S. cerevisiae deletion strains, locus YLR357W, strain rsc2, hits give low values 0.937 | S. cerevisiae deletion strains, locus YLR370C, strain arc18, hits give low values 0.989 | S. cerevisiae deletion strains, locus YLR371W, strain rom2, hits give low values 0.985 | S. cerevisiae deletion strains, locus YLR384C, strain iki3, hits give low values 0.974 | S. cerevisiae deletion strains, locus YLR418C, strain cdc73, hits give low values 0.949 | S. cerevisiae deletion strains, locus YML016C, strain PPZ1, hits give low values 0.999 | S. cerevisiae deletion strains, locus YML032C, strain rad52, hits give low values 0.973 | S. cerevisiae deletion strains, locus YML120C, strain ndi1, hits give low values 1 | S. cerevisiae deletion strains, locus YML124C, strain tub3, hits give low values 0.999 | S. cerevisiae deletion strains, locus YMR058W, strain fet3, hits give low values 0.984 | S. cerevisiae deletion strains, locus YMR078C, strain ctf18, hits give low values 0.999 | S. cerevisiae deletion strains, locus YMR125W, strain sto1, hits give low values 0.983 | S. cerevisiae deletion strains, locus YMR129W, hits give low values 1 | S. cerevisiae deletion strains, locus YMR205C, strain PFK2, hits give low values 0.978 | S. cerevisiae deletion strains, locus YMR223W, strain ubp8, hits give low values 0.982 | S. cerevisiae deletion strains, locus YMR231W, strain pep5, hits give low values 0.991 | S. cerevisiae deletion strains, locus YMR307W, strain GAS1, hits give low values 0.997 | S. cerevisiae deletion strains, locus YNL067W, strain RPL9B, hits give low values 1.02 | S. cerevisiae deletion strains, locus YNL071W, strain lat1, hits give low values 0.999 | S. cerevisiae deletion strains, locus YNL128W, strain TEP1, hits give low values 1.01 | S. cerevisiae deletion strains, locus YNL153C, strain GIM3, hits give low values 1.03 | S. cerevisiae deletion strains, locus YNL209W, strain ssb2, hits give low values 0.984 | S. cerevisiae deletion strains, locus YNL233W, strain BNI4, hits give low values 1.02 | S. cerevisiae deletion strains, locus YNL248C, strain rpa49, hits give low values 0.985 | S. cerevisiae deletion strains, locus YNL250W, strain rad50, hits give low values 0.972 | S. cerevisiae deletion strains, locus YNL271C, strain bni1, hits give low values 0.992 | S. cerevisiae deletion strains, locus YNL298W, strain CLA4, hits give low values 0.986 | S. cerevisiae deletion strains, locus YNL307C, strain MCK1, hits give low values 0.991 | S. cerevisiae deletion strains, locus YNL322C, strain KRE1 (second series), hits give low values 0.985 | S. cerevisiae deletion strains, locus YNL322C, strain KRE1, hits give low values 1 | S. cerevisiae deletion strains, locus YNR049C, strain mso1, hits give low values 0.975 | S. cerevisiae deletion strains, locus YNR052C, strain pop2, hits give low values 0.989 | S. cerevisiae deletion strains, locus YOL006C, strain TOP1, hits give low values 1.02 | S. cerevisiae deletion strains, locus YOL012C, strain htz1 0.724 | S. cerevisiae deletion strains, locus YOL147C, strain pex11, hits give low values 0.992 | S. cerevisiae deletion strains, locus YOR001W, strain rrp6, hits give low values 0.988 | S. cerevisiae deletion strains, locus YOR061W, strain CKA2, hits give low values 1 | S. cerevisiae deletion strains, locus YOR069W, strain VPS5, hits give low values 1 | S. cerevisiae deletion strains, locus YOR070C, strain gyp1, hits give low values 0.974 | S. cerevisiae deletion strains, locus YOR080W, strain dia2, hits give low values 0.971 | S. cerevisiae deletion strains, locus YOR083W, strain WHI5, hits give low values 0.974 | S. cerevisiae deletion strains, locus YOR106W, strain vam3, hits give low values 0.973 | S. cerevisiae deletion strains, locus YOR136W, strain idh2, hits give low values 0.998 | S. cerevisiae deletion strains, locus YOR144C, strain elg1, hits give low values 0.997 | S. cerevisiae deletion strains, locus YOR184W, strain ser1, hits give low values 0.983 | S. cerevisiae deletion strains, locus YOR265W, strain rbl2, hits give low values 1 | S. cerevisiae deletion strains, locus YOR270C, strain vph1, hits give low values 0.942 | S. cerevisiae deletion strains, locus YOR290C, strain snf2, hits give low values 0.991 | S. cerevisiae deletion strains, locus YOR316C, strain cot1, hits give low values 0.994 | S. cerevisiae deletion strains, locus YPL051W, strain arl3, hits give low values 0.983 | S. cerevisiae deletion strains, locus YPL055C, strain LGE1, hits give low values 1.03 | S. cerevisiae deletion strains, locus YPL078C, strain atp4, hits give low values 0.988 | S. cerevisiae deletion strains, locus YPL106C, strain sse1, hits give low values 0.939 | S. cerevisiae deletion strains, locus YPL240C, strain hsp82, hits give low values 0.992 | S. cerevisiae deletion strains, locus YPR119W, strain clb2, hits give low values 0.997 | S. cerevisiae deletion strains, locus YPR141C, strain kar3, hits give low values 1.01 | S. cerevisiae deletion strains, locus YPR163C, strain tif3, hits give low values 0.997 | S. cerevisiae deletion strains, locus YPR167C, strain met16, hits give low values 0.988 | S. cerevisiae deletion strains, strain wtn01, hits give low values 0.978 | S. cerevisiae strains, strain wild type, hits give low values 0.998
